The values below come from PubChem BioAssay AID1778 (Sanford-Burnham Center for Chemical Genomics, 2009).

Among all 290,000 compounds or so, about 260 (0.09%) were called active. No stated cut-off is given here; in the data, active means inhibition above about 50%; inactive means the rest. For the sample, actives were picked, then their nearest neighbours and some compounds at random. Potency and affinity values are given separately.

What is called inhibition is the drop in the measured response relative to a control, in per cent.

In the experiment the target is Kappa-type opioid receptor (Homo sapiens) (UniProt P41145). The experiment in a line: KOR antagonists, beta-arrestin recruitment, cell-based, luminescence, uHTS (AID 1778). As to conditions: antagonist mode, stronger effect = higher value; at 10 µM unless noted.
Chain of Kappa-type opioid receptor (Homo sapiens) (P41145 whole entry, looked up): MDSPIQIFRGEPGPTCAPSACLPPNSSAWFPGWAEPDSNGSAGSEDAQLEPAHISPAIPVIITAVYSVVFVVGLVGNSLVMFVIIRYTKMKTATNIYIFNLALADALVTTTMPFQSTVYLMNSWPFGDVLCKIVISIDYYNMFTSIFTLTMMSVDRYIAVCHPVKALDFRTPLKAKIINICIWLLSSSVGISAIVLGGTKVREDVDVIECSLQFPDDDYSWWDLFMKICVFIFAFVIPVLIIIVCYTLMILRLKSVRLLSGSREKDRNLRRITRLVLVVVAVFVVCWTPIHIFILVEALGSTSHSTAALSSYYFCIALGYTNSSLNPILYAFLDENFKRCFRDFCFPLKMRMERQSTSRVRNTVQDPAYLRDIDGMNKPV
`O=C(O)CCCc1c(-[n+]2ccccc2)[nH]c2ccccc12`: the inhibition is 5.9% (inactive).

Take `CCCCN(CCCNC(=O)C1CCN(S(=O)(=O)CC)CC1)c1ccccc1`: the inhibition was 23.2% (inactive).

As to `Cc1ccc(NC2=C(Cl)C(=O)c3ccccc3C2=O)cc1`, the inhibition was 37.4% (inactive).

As for `C=CCOC(=O)C(=O)/C=C/c1ccc2c(c1)Cc1ccccc1-2`, the inhibition is -23.3% (inactive).

For `C=CCNC(=S)N/N=C(\C)c1cccnc1`, the inhibition is 3.5% (inactive).

In the case of `CC(=O)c1ccc(NC(=S)N2CCCC(CO)C2)cc1` (stereo unspecified), the inhibition is 35.3% (inactive).

As to `Cc1ccc(S(=O)(=O)NN)c(C)c1N1CCCC1=O`, the inhibition is 24.2% (inactive).

Regarding `CCC(C(=O)NCc1cccs1)n1nc(C)n2c(cc3occc32)c1=O` (stereo unspecified), the inhibition is -9.9% (inactive).

On to `CC(=O)Oc1ccc(C23CC4CC(CC(C4)C2)C3)cc1C(=O)O`, for which the inhibition is -9% (inactive).

Regarding `CCCCN1C(=O)C2(OCCCO2)c2cccc(C)c21`, the inhibition is -40.4% [at 20 µM] (inactive).

For the compound `O=C(COc1ccccc1)Nc1nnc(S(=O)(=O)N2CCCC2)s1`, the inhibition was -9.4% (inactive).

On to `COc1ccc(C(=O)N/N=C(\C)CC(=O)Nc2ccccn2)cc1OC`, for which the inhibition is 3.4% (inactive).

Regarding `NC(=S)Nc1ncc(C(F)(F)F)cc1Cl`, the inhibition is -71.5% [at 20 µM] (inactive).

With `CCNc1nc(Oc2ccc(C(=O)OC)cc2)nc(SC)n1`, the inhibition was 1.5% (inactive).

`COc1ccc(-c2nc(C)sc2CC(=O)O)cc1`: the inhibition is -5.7% (inactive).

Take `CC1CCN(CC(=O)Nc2ccccc2Sc2ccccc2)CC1`: the inhibition is -8% (inactive).

Consider `CCOC(=O)C(=O)N1CCC(Cc2ccccc2)CC1`, for which the inhibition is 31.7% (inactive).

Regarding `COc1ccc(OC)c2c1C(=O)c1ccccc1C2=O`, the inhibition is -4.5% (inactive).

With `N#CC(C#N)=C1C=CC=CN1/C(=C\c1ccccc1Cl)C(=O)c1ccccc1`, the inhibition was 26.8% (inactive).

Take `CC1CCCCN1C(=O)COc1ccccc1F` (stereo unspecified): the inhibition was -32.6% [at 20 µM] (inactive).

Consider `CC1(C)Cc2c(sc3c4nnnn4c4nnnn4c23)CO1`, for which the inhibition is 56.4% (active).

Consider `Fc1ccccc1-c1nc(-c2cnccc2C(F)(F)F)no1`, for which the inhibition is 11.7% (inactive).

As for `Oc1ccc(N=Nc2ccc3c(c2)OCCO3)c2cccnc12`, the inhibition was 68.5% (active).

As for `COc1ccc(C(=O)/C=C/C(=O)N(Cc2ccc(F)cc2)C(C(=O)NC2CCCCC2)c2ccncc2)c(O)c1` (stereo unspecified), the inhibition was 6.8% (inactive).

Consider `Cc1cccc(Nc2nc(N)c([N+](=O)[O-])c(N3CC(C)CC(C)C3)n2)c1` (stereo unspecified), for which the inhibition was -15% (inactive).

Take `Cc1ccc2oc(Nc3nc(C)cc(C)n3)nc2c1`: the inhibition was 12.4% (inactive).

As to `O=C(NCCc1ccccc1)C1CC(=O)N(C2CCCC2)C1` (stereo unspecified), the inhibition is -27.2% (inactive).

For the compound `Cc1cc(NS(=O)(=O)c2ccc(NC(=O)c3ccc(Cl)cc3Cl)cc2)no1`, the inhibition was -5.5% (inactive).

As to `CCCC(=O)OCCNc1cc(SCCC(=O)OC)c2nonc2c1[N+](=O)[O-]`, the inhibition was -12.2% (inactive).

Take `Cc1ccc(NC(=O)Cn2cc(S(=O)(=O)c3ccc(F)cc3)c(=O)c3cc(F)ccc32)cc1`: the inhibition is -36.8% (inactive).

`COc1cccc(-n2nc(C#N)c(Cl)cc2=O)c1`: the inhibition is 32.8% (inactive).

Take `COc1cc(/C=N/n2nnnc2N)ccc1OC(C)C`: the inhibition was 26.9% (inactive).

On to `N#Cc1ccc(CN2CCN(C(=O)c3ccccc3)CC2)c(Cl)c1`, for which the inhibition is -1.5% (inactive).

Turning to `C/C(=N\NC(=O)C1COc2ccccc2O1)c1cccs1` (stereo unspecified), the inhibition is -9.2% (inactive).

For `Cc1cc(C(=O)Nc2nc(-c3ccccn3)cs2)ccc1[N+](=O)[O-]`, the inhibition is 22.6% (inactive).

Regarding `COc1ccc(NC(=O)C(Cl)=C(Cl)Cl)cn1`, the inhibition is 8% (inactive).

Consider `CCOc1ccc(S(=O)(=O)N(C)CC(=O)NCc2ccco2)cc1`, for which the inhibition was 5% (inactive).

`C/C(=N\S(=O)(=O)c1ccc(C)cc1)NC(=S)Nc1ccc(C)cc1`: the inhibition is -12% (inactive).

For the compound `Oc1c(N=Nc2ccc(F)cc2)ccc2ccccc12`, the inhibition is 7.2% [at 20 µM] (inactive).

Take `Cn1c(CCNC(=O)c2ccccc2)nc2cc(NC(=O)C3CCCCC3)ccc21`: the inhibition is 1.3% (inactive).

As to `COc1cc(/C=C/c2ccc3cccc(O)c3n2)cc(Br)c1OC`, the inhibition is -20% (inactive).

`CSCCNC(=O)c1ccc(OC2CCN(S(=O)(=O)N(C)C)CC2)cc1`: the inhibition is 11.7% [at 20 µM] (inactive).

Regarding `COc1cc(NC(=O)CN2CCCCC2)c(C)cc1[N+](=O)[O-]`, the inhibition is 13% (inactive).

As to `CCC(=O)N1CC2(CC(c3cccc(NC(=O)COc4ccc(Cl)cc4)c3)=NO2)C[C@@H]1C(N)=O` (stereo partly specified), the inhibition was 8.3% (inactive).

As to `Cc1ccnc(NC(=O)CCC(=O)N(CC(=O)NC2CCCCC2)CC2CCCO2)c1` (stereo unspecified), the inhibition was 11% (inactive).

As to `C/C(=N/NC(=O)c1cc2ccccc2cc1O)c1ccco1`, the inhibition was 17% (inactive).

Take `CCOC(=O)Nc1sc2nc(C)cc(C)c2c1-n1cccc1`: the inhibition was -25.7% (inactive).

In the case of `O=Cc1s/c(=N\S(=O)(=O)c2ccccc2)n(CCCCl)c1Cl`, the inhibition is -16.2% (inactive).

With `O=C(CC1C(=O)NCCN1Cc1ccccc1C(F)(F)F)NCCc1ccccn1` (stereo unspecified), the inhibition was -9.9% [at 20 µM] (inactive).

For the compound `O=C(O)/C(=C/c1ccco1)c1ccccc1`, the inhibition was -9.6% (inactive).

Take `Oc1c(/C=N/c2ccccn2)sc2ccccc12`: the inhibition is -1.9% (inactive).

Consider `COc1ccc(CNC(=O)c2ccc(CN3CCOCC3)cc2)cc1`, for which the inhibition was -18.5% (inactive).

For the compound `Cc1c(C(=O)O)[nH]c2c1C(=O)CC(c1ccc(C(C)(C)C)cc1)C2` (stereo unspecified), the inhibition is 14.6% (inactive).

Consider `N#CC(C#N)=C1C=CC=CN1/C(=C\c1ccccc1)C(=O)c1cccs1`, for which the inhibition was -1% (inactive).

As to `COc1cc(/C=C/c2ccc3cccc(O)c3n2)cc(OC)c1OC`, the inhibition was -5.8% (inactive).

As to `O=C(/C=C/c1cccnc1)/C=C/c1cccnc1`, the inhibition was 57.9% (active).

For the compound `COc1ccc(C(NC(=O)c2ccc(=O)[nH]c2)C(=O)Nc2ccc(C(C)C)cc2)cc1` (stereo unspecified), the inhibition was -5% (inactive).

As for `O=Nc1ccc(O)c2ncccc12`, the inhibition is 7.2% (inactive).

On to `CCOc1ccc(NC(=O)N2CC=C(n3c(=O)[nH]c4ccccc43)CC2)cc1`, for which the inhibition is 35.6% (inactive).

Regarding `CC(C)Oc1ccc(N2CC(C(=O)Nc3ccccn3)CC2=O)cc1` (stereo unspecified), the inhibition is 19.8% [at 20 µM] (inactive).

Take `Cc1ccc(OCc2cccc(S(=O)(=O)N(C)C)c2)c([N+](=O)[O-])n1`: the inhibition was -0.3% (inactive).
